From the supplement of paper PMC9262897, “Low-cost anti-mycobacterial drug discovery using engineered E. coli” (Nature Communications, 2022)
Where a name gives a salt, the structure may show the parent alone. ± gives the standard deviation of the averaged measurements.

Experiments:
Test in all cases: growth (OD600 after 10 h); higher = more growth (less inhibition)
[1] = tested on: E. coli TESEC Alr+ wild-type control; settings: compound 0.1 mM; raw OD600 reference: median of DMSO wells 0.241, cell-free background 0.041
Description: (§1)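 TESEC Mtb Alr E. coli, or the Alr+ wild-type control, in 384-well plates with Prestwick library compounds at 0.1 mM and 1% DMSO, across arabinose induction levels of 1E3 to 1E7 nM. Growth is read as OD600 after 10 h at 37 °C in triplicate biological replicates.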

[2] = tested on: E. coli TESEC Mtb Alr; settings: compound 0.1 mM
Description: as §1

[3] = tested on: E. coli TESEC Mtb Asd; settings: compound 0.1 mM
Description: (§2)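 TESEC E. coli strains in which the native enzyme is deleted and replaced by arabinose-inducible Mtb Asd, DapB, CysH or TrpD, each grown in its selective medium. Strains were screened against the Prestwick library at 0.1 mM and 1% DMSO in 384-well format at low and high arabinose induction. Growth is read as OD600 after 10 h in triplicate.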

[4] = tested on: E. coli TESEC Mtb DapB; settings: compound 0.1 mM
Description: as §2

[5] = tested on: E. coli TESEC Alr+ wild-type control; settings: compound 0.1 mM; raw OD600 reference: median of DMSO wells 0.49, cell-free background 0.052
Description: (§3)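 TESEC Mtb Alr E. coli (ΔaraC ΔtolC ΔentC Δalr ΔdadX, arabinose-inducible Mtb Alr) or the Alr+ wild-type control strain, grown in defined M9-fructose medium without D-alanine in 96-well plates with Prestwick library compounds at 0.1 mM and 1% DMSO. Low Alr induction is 0.1 µM arabinose and high induction is 10 mM arabinose.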

[6] = tested on: E. coli TESEC Mtb Alr; settings: compound 0.1 mM; remark: listed apart in the source
Description: as §3

[7] = arabinose 1000 nM, raw OD600 reference: median of DMSO wells 0.294, cell-free background 0.041
[8] = arabinose 10000 nM, raw OD600 reference: median of DMSO wells 0.264, cell-free background 0.041
[9] = arabinose 100000 nM, raw OD600 reference: median of DMSO wells 0.201, cell-free background 0.041
[10] = arabinose 1000000 nM, raw OD600 reference: median of DMSO wells 0.193, cell-free background 0.041
[11] = arabinose 10000000 nM, raw OD600 reference: median of DMSO wells 0.146, cell-free background 0.041
[12] = arabinose induction (level): High, raw OD600 reference: median of DMSO wells 0.331, cell-free background 0.041
[13] = arabinose induction (level): Low, raw OD600 reference: median of DMSO wells 0.417, cell-free background 0.041
[14] = arabinose induction (level): High, raw OD600 reference: median of DMSO wells […], cell-free background 0.041
[15] = arabinose induction (level): Low, raw OD600 reference: median of DMSO wells 0.227, cell-free background 0.041
[16] = arabinose 100 nM, raw OD600 reference: median of DMSO wells 0.413, cell-free background 0.052
[17] = arabinose 10000000 nM, raw OD600 reference: median of DMSO wells […], cell-free background 0.052

Compound	growth [1]	growth [2, 7]	growth [2, 8]	growth [2, 9]	growth [2, 10]	growth [2, 11]	growth [3, 12]	growth [3, 13]	growth [4, 14]	growth [4, 15]	growth [5]	growth [6, 16]	growth [6, 17]
Nc1nc(N)c2nc(-c3ccccc3)c(N)nc2n1 [Triamterene]	0.135 ± 0.0027	0.146 ± 0.012	0.12 ± 0.0045	0.138 ± 0.0069	0.0711 ± 0.0011	0.119 ± 0.0058	0.235 ± 0.014	0.411 ± 0.015	0.165 ± 0.0077	0.203 ± 0.046	0.422 ± 0.0047	0.416 ± 0.0074	0.122 ± 0.016
O=C(Cn1ccnc1[N+](=O)[O-])NCCO [Etanidazole]	0.2444 ± 0.00084	0.306 ± 0.015	0.258 ± 0.0028	0.213 ± 0.0053	0.178 ± 0.0091	0.138 ± 0.0056	0.318 ± 0.027	0.423 ± 0.0082	0.202 ± 0.006	0.232 ± 0.0081	0.471 ± 0.019	0.406 ± 0.012	0.358 ± 0.016
O=C(O)CCC(=O)c1ccc(-c2ccccc2)cc1 [Fenbufen]	0.201 ± 0.0054	0.232 ± 0.013	0.229 ± 0.0062	0.137 ± 0.0052	0.128 ± 0.0089	0.127 ± 0.0092	0.25 ± 0.049	0.286 ± 0.047	0.165 ± 0.0041	0.203 ± 0.047	0.441 ± 0.051	0.399 ± 0.013	0.235 ± 0.007
C[C@@H]1C[C@H]2[C@@H]3C[C@H](F)C4=CC(=O)C=C[C@]4(C)[C@@]3(Cl)[C@@H](O)C[C@]2(C)[C@H]1C(=O)COC(=O)C(C)(C)C [Clocortolone pivalate]	0.24 ± 0.0038	0.307 ± 0.0044	0.29 ± 0.013	0.206 ± 0.031	0.2 ± 0.027	0.151 ± 0.0033	0.198 ± 0.0099	0.322 ± 0.059	0.21 ± 0.0076	0.254 ± 0.0078	0.477 ± 0.013	0.433 ± 0.0058	0.377 ± 0.017
CCCCC(=O)O[C@H]1CC[C@H]2[C@@H]3CCc4cc(O)ccc4[C@H]3CC[C@]12C [Estradiol Valerate]	0.252 ± 0.004	0.307 ± 0.0067	0.285 ± 0.0065	0.215 ± 0.016	0.221 ± 0.021	0.13 ± 0.0034	0.404 ± 0.031	0.396 ± 0.048	0.193 ± 0.0052	0.207 ± 0.0061	0.48 ± 0.071	0.436 ± 0.018	0.38 ± 0.0047
O=C1[C@H](CC[C@H](O)c2ccc(F)cc2)[C@@H](c2ccc(O)cc2)N1c1ccc(F)cc1 [Ezetimibe]	0.0438 ± 0.00074	0.0482 ± 0.0028	0.046 ± 0.00091	0.0462 ± 0.0037	0.0477 ± 0.004	0.0501 ± 0.0032	0.101 ± 0.082	0.0479 ± 0.0012	0.0503 ± 0.003	0.04873 ± 0.00038	0.0525 ± 0.0014	0.0636 ± 0.0051	0.061 ± 0.01
CCCCOC(=O)c1ccc(O)cc1 [Butylparaben]	0.137 ± 0.0043	0.148 ± 0.0023	0.213 ± 0.0083	0.157 ± 0.0026	0.131 ± 0.0015	0.15 ± 0.0048	0.174 ± 0.0066	0.193 ± 0.017	0.175 ± 0.011	0.2066 ± 0.00083	0.399 ± 0.014	0.376 ± 0.029	0.304 ± 0.019
CCc1c2c(nc3ccc(OC(=O)N4CCC(N5CCCCC5)CC4)cc13)-c1cc3c(c(=O)n1C2)COC(=O)[C@]3(O)CC [Irinotecan hydrochloride trihydrate]	0.234 ± 0.0062	0.32 ± 0.0061	0.2556 ± 0.0019	0.218 ± 0.015	0.18 ± 0.0024	0.156 ± 0.0056	0.321 ± 0.042	0.414 ± 0.026	0.227 ± 0.0094	0.243 ± 0.0046	0.514 ± 0.052	0.401 ± 0.0022	0.366 ± 0.018
CO/N=C(\C(=O)N[C@@H]1C(=O)N2C(C(=O)O)=C(C[N+]3(C)CCCC3)CS[C@H]12)c1csc(N)n1 [Cefepime hydrochloride]	0.0426 ± 0.00078	0.0381 ± 0.00085	0.0472 ± 0.0016	0.03857 ± 0.00031	0.0612 ± 0.0025	0.048 ± 0.00053	0.197 ± 0.017	0.188 ± 0.012	0.182 ± 0.0028	0.173 ± 0.011	0.0488 ± 0.0038	0.0455 ± 0.00017	0.0731 ± 0.0077
C[N+](C)(C)CCCCCC[N+](C)(C)C [Hexamethonium dibromide dihydrate]	0.247 ± 0.0066	0.27 ± 0.018	0.245 ± 0.0047	0.191 ± 0.022	0.1745 ± 0.00064	0.138 ± 0.0063	0.344 ± 0.048	0.454 ± 0.015	0.205 ± 0.014	0.233 ± 0.042	0.536 ± 0.007	0.425 ± 0.0087	0.384 ± 0.015
Cc1ccc(O)c([C@H](CCN(C(C)C)C(C)C)c2ccccc2)c1 [Tolterodine tartrate]	0.163 ± 0.0078	0.245 ± 0.0098	0.283 ± 0.0087	0.201 ± 0.0068	0.148 ± 0.0076	0.191 ± 0.0035	0.245 ± 0.032	0.38 ± 0.025	0.198 ± 0.018	0.238 ± 0.036	0.55 ± 0.029	0.417 ± 0.0075	0.3 ± 0.013
O=c1[nH]cnc2c1ncn2[C@H]1CC[C@@H](CO)O1 [Didanosine]	0.18 ± 0.011	0.293 ± 0.023	0.27 ± 0.0051	0.16 ± 0.015	0.149 ± 0.0069	0.199 ± 0.0058	0.157 ± 0.0043	0.165 ± 0.013	0.18 ± 0.011	0.196 ± 0.048	0.503 ± 0.045	0.425 ± 0.0085	0.225 ± 0.019
Clc1ccc(COC(Cn2ccnc2)c2ccc(Cl)cc2Cl)c(Cl)c1 (configuration not stated) [Miconazole]	0.0977 ± 0.098	0.201 ± 0.11	0.03953 ± 0.00021	0.0741 ± 0.0079	0.03923 ± 0.00025	0.141 ± 0.061	0.0471 ± 0.00055	0.0481 ± 0.0013	0.0949 ± 0.0049	0.134 ± 0.1	0.137 ± 0.03	0.051 ± 0.0039	0.083 ± 0.0044
CCCC1O[C@@H]2C[C@H]3[C@@H]4CCC5=CC(=O)C=C[C@]5(C)[C@H]4[C@@H](O)C[C@]3(C)[C@]2(C(=O)CO)O1 (some centres not stated) [Budesonide]	0.1456 ± 0.0011	0.187 ± 0.0064	0.247 ± 0.0047	0.166 ± 0.015	0.112 ± 0.0012	0.141 ± 0.0021	0.309 ± 0.023	0.31 ± 0.025	0.167 ± 0.0066	0.231 ± 0.0093	0.449 ± 0.02	0.4337 ± 0.004	0.269 ± 0.0039
